# Screens (PubChem)
# Marburg entry inh = inhibitors of Marburg virus binding or cell entry. actives 1.8% (n = 300,000). AID 540276. Potency, µM (top dose mostly 37.8 µM), most hits filed as inhibitors. Marburg virus pseudotyped entry inhibition, cell reporter; calls by dose curve; tested in HEK293 cells
# HCMV inh = inhibitors of human cytomegalovirus | HFF cells, HCMV-luciferase reporter, 72 h; hits give low values | activity change, negative = inhibition, % at 57.5 µM | actives 4.5% (n = 410,000); in the data active = activity change below about -60%; inconclusive = no clear call, values can overlap the other calls; inactive = above about -39%
#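 HFF cells seeded 16 h at 37C, treated with compounds, infected with luciferase-reporter HCMV at MOI 1 PFU/cell; luciferase read at 72 h post infection, normalized to buffer-only and Salinomycin controls.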
# LASV entry inh = Lassa virus entry inhibition | Lassa virus pseudotype entry inhibition, cell reporter | Potency, µM (titrated, usually from 37.9 µM), hits mostly inhibitors | actives 1.2% (n = 300,000) | AID 540256; calls by dose curve; tested in HEK293 cells; also: nearly all actives have a fitted effect of over 50% in size
# HCV inh = HCV inhibition; Potency, µM (series often up to 41.8 µM), hits mostly inhibitors; Huh7.5.1 HCVcc-Cre infection, luciferase reporter, 44 h; actives 3.4% (n = 340,000); active = well fitted inhibition curve with a large enough effect; inconclusive = small, poorly fitted or top-dose-only effect, or another doubt; inactive = no such curve, though single readings can be large or run the other way
#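 Luciferase read-out (15 sec integration) after a 15 min room-temperature substrate step quantifies HCVcc-Cre infection. Cells, 1,000 per well, had compound added 4 h post-plating, then virus at ~0.5 moi, and were cultured 44 h.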
# FMDV antiviral = foot and mouth disease virus antiviral activity; FMDV antiviral cell-based qHTS; Potency, µM (series often up to 57.9 µM), hits mostly inhibitors; actives 1.2% (n = 410,000); calls by dose curve; tested in HEK293T cells; also: read-out not given here; nearly all actives have a fitted effect of over 45% in size
# A number is an active result; - = inactive; ? = inconclusive; . = no result shown; ! = a repeat was not active. Compounds with a hit are over-represented: about 7.9% of the library has one in this group of screens.
SMILES,Marburg entry inh,HCMV inh,LASV entry inh,HCV inh,FMDV antiviral
Cn1c(=O)c([N+](=O)[O-])c(Cl)c2ccccc21,?,-70.8,?,7.94µM,14.1µM
CN1CCN(c2ccc([N+](=O)[O-])c(-n3nc(-c4ccccc4)c4ccccc4c3=O)c2)CC1,?,-,?,4.47µM,-
COc1ccc(NC(=O)c2ccc3ccccc3n2)cc1S(=O)(=O)N1CCCCC1,?,-,?,5.6µM,-
C=CC[n+]1c(-c2ccc(C)cc2)csc1Nc1ccc(NC(C)=O)cc1,6.51µM,-88.5,2.31µM,-,?
CCOc1ccccc1C(=O)Nc1cc2c(cc1N1CCCC1)n(CC)c(=O)n2CC,.,-,.,?,?
CCN(CC)CCNC(=S)Nc1ccc2nc(N3CCN(C)CC3)cc(C)c2c1,?,-,?,?,-
CCN(CC)S(=O)(=O)c1ccc(NC(=O)C(C)N(c2ccc(OC)cc2)S(C)(=O)=O)cc1 (stereo not drawn),-,-,?,10µM,-
CCOC(=O)N1CCN(Cc2nc3cc(NC(=O)c4ccc(F)cc4)ccc3n2C(C)C)CC1,?,-85,-,.,?
CN(C)C(Cc1ccccc1)C(=O)c1c[nH]c2ccccc12 (stereo not drawn),.,-,.,-,-
COc1ccc(S(=O)(=O)NCC(c2cccs2)S(=O)(=O)c2ccc(C)cc2)cc1F (stereo not drawn),.,-,?,.,-
COc1ccc(C2CC(=O)c3cc(-c4nc(-c5cccc(Cl)c5)cs4)c(=O)[nH]c3C2)cc1OC (stereo not drawn),-,-,-,.,-
CCC(=O)c1ccc(N2CCN(C(=O)c3ccc(F)cc3)CC2)c(F)c1,-,-,-,?,-
CC(=O)Nc1ccc(OCCOc2ccc([N+](=O)[O-])cc2)cc1,.,-72,.,-,-
CC(C)(C)C(=O)Nc1cc2nn(-c3ccccc3)nc2cc1Cl,0.41µM,-88,1.5µM,-,50µM
O=C(CN1CCOCC1)NNc1c2ccccc2nc2ccccc12,-,-,-,8.9µM,-
O=c1c(-c2ccc(F)cc2)nc2cnc(N3CCOCC3)nc2n1CCc1ccccc1,.,.,.,.,-
COc1cccc(/C=C2\CCc3ccccc3C2=O)c1,.,-,.,-,-
Cc1ccc(N2CC(C)Cn3c2nc2c3c(=O)n(Cc3cccc(Cl)c3)c(=O)n2C)cc1 (stereo not drawn),-,-,-,.,?
O=C(c1ccc([N+](=O)[O-])cc1)N1CCN(Cc2ccccc2)CC1,?,-,-,-,-
O=C(NC1CCCCC1)C1CCC(=O)N(Cc2cccc(C(F)(F)F)c2)C1 (stereo not drawn),-,-61,-,-,-
CC(C)CNC(=O)c1csc(C(O)C(C)C)n1 (stereo not drawn),.,-,.,.,.
O=C(NCc1ccc(Cl)cc1)C1CCN(C(=O)Cc2ccccc2)CC1,-,-68,-,-,-
COc1ccc(CN2CCN(Cc3cc(=O)oc4cc(C)ccc34)CC2)c(OC)c1OC,14µM,-,-,?,-
O=S(=O)(C/C(=C/CO)S(=O)(=O)c1ccccc1)c1ccccc1,1.8µM,-106,?,10µM,7.9µM
O=c1ccn([C@@H]2O[C@H](COS(=O)(=O)O)[C@@H](O)[C@H]2O)c(=O)[nH]1,.,-62,.,-,-
SMILES,Marburg entry inh,HCMV inh,LASV entry inh,HCV inh,FMDV antiviral
COc1ccc2c(c1)C(NC(C)=O)CCc1cc(OC)c(OC)c(OC)c1-2 (stereo not drawn),?,-67,?,-,-
COc1ccc2c(c1)-c1nc(/N=C/c3cccc(OC)c3O)sc1CC2,?,-,-,?,-
O=C(Nc1ccc(N2CCN(C(=O)c3ccccc3)CC2)c(Cl)c1)c1ccc(Br)o1,?,-68,21µM,?,-
CCc1ccccc1NC(=O)CSc1nc2n[nH]c(C)c2c(=N)n1-c1cccc(C)c1,.,-,-,.,-
CCOC(=O)c1c(NC(=O)c2noc3c2CC(C(C)(C)C)CC3)sc2c1CCCC2 (stereo not drawn),-,-,-,.,-
CCN(CC)S(=O)(=O)c1ccc(O)c(NC(=O)c2cc(-c3cc(OC)c(OC)c(OC)c3)nc3ccccc23)c1,10µM,.,?,?,?
O=C(COc1ccc(Cl)cc1)N(c1ccccc1Cl)C1CN2CCC1CC2 (stereo not drawn),?,-,?,10µM,?
COc1ccc(CNc2nc(S(=O)(=O)c3ccccc3)c(Cl)s2)cc1OC,?,-95,?,?,14µM
O=C(Nc1ncc(Cc2cccc(C(F)(F)F)c2)s1)c1ccc(-c2cccc([N+](=O)[O-])c2)o1,16µM,?,?,?,-
COc1cccc2sc(N(Cc3cccnc3)C(=O)C3CCCCC3)nc12,.,-,?,.,-
COc1ccccc1N=Nc1nc(-c2ccccc2)c(-c2ccccc2)[nH]1,?,-,?,11µM,-
Cc1ccc2c(c1)sc1nc(-c3cc4ccccc4oc3=O)cn12,.,-79,-,.,0.32µM
O=c1cc(N2CCOCC2)oc2c(-c3ccccc3)cccc12,0.32µM!,.,-,.,-
Cc1nn(C)c(C)c1NC(=O)COc1ccc(Cl)cc1,.,-,.,11µM,?
NS(=O)(=O)c1ccc(N2C(=O)CCCC2=O)cc1,.,-,.,.,-
COc1ccc(NC(=O)N2c3ccc(OC)cc3[C@@H](NCc3cnc[nH]3)[C@H](C)[C@H]2c2ccccc2)cc1,.,-,.,.,.
O=C1CN(C(=O)COC(=O)c2ccc(Br)o2)c2ccccc2N1,.,-102,.,-,-
C#CCOCCOCCOCCNc1nc(N2CCN(C(=O)CCCCCCCCCCNC(=O)[C@@H]([C@H](C)O)n3cc(C)nn3)CC2)nc(N2CCN(C(=O)CCCCCCCCCCNC(=O)[C@@H]([C@H](C)O)n3cc(C)nn3)CC2)n1,.,-74.1,.,-,-
Cc1cccc(-n2ncc3c2CCCC3NC(=O)C2=CC(=O)CC(C)(C)O2)c1C (stereo not drawn),?,-68,-,7.1µM,?
O=C(c1cc(N2C(=O)C3C4CCC(C4)C3C2=O)ccc1Cl)N1CCN(c2ccc(F)cc2)CC1 (stereo not drawn),?,-,-,?,32µM
CCOc1ccc(C(=O)N2CCC(c3ccncc3)CC2)cc1,.,-,-,.,-
OCC1OC(n2ccc3c(NO)ncnc32)C(O)C1O (stereo not drawn),0.32µM,-98,?,?,?
CC(C)NC(=O)c1cc(C2CCCCN2S(=O)(=O)c2ccccc2)on1 (stereo not drawn),.,-,.,.,-
COc1ccc(C(=O)CCC(=O)Nc2cc(C)ccc2C)cc1,.,-,-,.,-
Cc1cc(C)nc(NC(=NCCc2c[nH]c3ccccc23)NC(=O)c2ccco2)n1,11µM,-,?,?,?
SMILES,Marburg entry inh,HCMV inh,LASV entry inh,HCV inh,FMDV antiviral
O=C1CC(c2nc3ccccc3[nH]2)CN1c1ccccc1F (stereo not drawn),.,-,.,-,-
CCC(=O)NC1=C(Cl)C(=O)C(NC(=O)CC)=C(Cl)C1=O,.,-94,.,?,?
O=C(Nc1ccc(NC(=S)NC(=O)c2ccco2)cc1)c1ccc(Br)cc1,.,-78,.,.,-
CC1(C)CC(N2CCCC2)=CC(=[N+]2CCCCC2)C1,?,-92.5,?,-,?
CCn1c(-c2cccc(OC)c2)nc2cc(NC(C)=O)cc(C(=O)N3CCC[C@H]3C(=O)OC)c21,.,.,.,.,-
CCC(=O)C1=C(c2cccc([N+](=O)[O-])c2)N(C(=O)CC)n2c(nnc2-c2ccccc2)S1,.,-,-,.,-
CCOc1ccc(NC(=O)c2oc3ccccc3c2NC(=O)Cc2cccs2)cc1,-,-,-,.,-
Cc1ccc(NCc2cccnc2)cc1,-,-,-,-,-
CCN(C[C@H]1N[C@@](CC)(C(=O)OC)[C@H]2C(=O)N(Cc3ccccc3)C(=O)[C@@H]12)C(=O)NC(C)C,.,-,.,6.3µM,-
FC(F)(F)c1cc(-c2ccc3c(c2)OCO3)nc(NCc2ccco2)n1,?,-,-,6.3µM,-
